Measurements taken from PubChem BioAssay.
Calls of active or inactive are those of the source.

What was measured:
[1] = optical density shifts of acrAB sulA E. coli – strain DRC41, OD650, 48 h, E. coli filamentation inducer project, primary screen (AID 1152); details: higher = more signal, called active from +8 up or from −8 down;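 note: E. coli MC1000 strain DRC41 lacking acrAB efflux pump and sulA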
[2] = probe aLefty1 binding on compound microarray – biochemical, small-molecule microarray, 635/667 nm fluorescence, primary screen (AID 1153); details: higher = more signal;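 note: score merges spot fluorescence with signal-to-noise ratio from the scanned slide images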
[3] = plasmodial surface anion channel blockers, osmotic lysis – cell-based, P. falciparum Indochina, OD700, 1 h, primary screen (AID 1154); details: P. falciparum Indochina infected RBC osmotic lysis, higher = more signal, called active from +8 up or from −8 down
[4] = plasmodial surface anion channel blockers, osmotic lysis – cell-based, P. falciparum Indochina, OD700, 2 h, primary screen (AID 1155);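 note: lysis reports solute entry through the parasite surface anion channel PSAC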; details: P. falciparum Indochina infected erythrocytes, higher = more signal, called active from +8 up or from −8 down
[5] = changes in parasitized red cell lysis, either direction – P. falciparum Indochina, OD700, 3 h, PSAC antagonist project, primary screen (AID 1156); details: P. falciparum-infected erythrocytes, osmotic lysis, higher = more signal, called active from +8 up or from −8 down
[6] = plasmodial surface anion channel blockers, osmotic lysis – cell-based, P. falciparum Indochina, OD700, 18 h, primary screen (AID 1157); details: P. falciparum Indochina infected erythrocytes, osmotic lysis OD700, 18 h; higher = more signal, called active from +8 up or from −8 down
[7] = S6 kinase pathway phospho-S6 level changes – cell-based, A549, cytoblot, luminescence, serum-stimulated, primary screen (AID 1158); details: 5 h, higher = more signal;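 note: serum-stimulated A549 lung adenocarcinoma cells; signal is phosphorylated S6 detected by cytoblot immunostaining with HRP secondary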
[8] = biological target: NADPH oxidase 2 (Homo sapiens) (UniProt P04839); assay: compounds shifting NOX2 Amplex Red fluorescence – cell-based, HEK293-NOX2, PMA-stimulated, NOX inhibitor project, primary screen (AID 1159); details: 45 min, higher = more signal, called active from +8 up or from −8 down; note: test concentration not given here
NADPH oxidase 2 (Homo sapiens), sequence (P04839 whole entry, looked up): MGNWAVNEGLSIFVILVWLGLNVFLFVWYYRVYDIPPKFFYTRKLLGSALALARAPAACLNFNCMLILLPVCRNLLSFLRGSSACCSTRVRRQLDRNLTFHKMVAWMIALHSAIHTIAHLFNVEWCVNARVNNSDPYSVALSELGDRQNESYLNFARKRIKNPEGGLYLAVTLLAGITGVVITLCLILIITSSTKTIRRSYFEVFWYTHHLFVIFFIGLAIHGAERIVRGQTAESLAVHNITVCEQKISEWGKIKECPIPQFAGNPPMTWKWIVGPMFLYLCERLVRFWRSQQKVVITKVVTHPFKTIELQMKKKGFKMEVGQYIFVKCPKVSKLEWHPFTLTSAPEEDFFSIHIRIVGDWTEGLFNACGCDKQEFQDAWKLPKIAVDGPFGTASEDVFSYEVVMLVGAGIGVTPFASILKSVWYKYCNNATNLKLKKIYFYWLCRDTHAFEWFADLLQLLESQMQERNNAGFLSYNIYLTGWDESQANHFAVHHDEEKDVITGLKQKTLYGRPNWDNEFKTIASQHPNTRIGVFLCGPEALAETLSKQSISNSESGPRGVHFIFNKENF

[9] = biological target: NADPH oxidase 4 (Homo sapiens) (UniProt Q9NPH5); assay: compounds shifting NOX4 Amplex Red fluorescence – cell-based, HEK293-NOX4, tetracycline-induced, NOX inhibitor project, primary screen (AID 1160); details: HEK293-NOX4, Amplex Red H2O2 fluorescence, 45 min; higher = more signal, called active from +8 up or from −8 down
NADPH oxidase 4 (Homo sapiens), sequence (Q9NPH5 whole entry, looked up): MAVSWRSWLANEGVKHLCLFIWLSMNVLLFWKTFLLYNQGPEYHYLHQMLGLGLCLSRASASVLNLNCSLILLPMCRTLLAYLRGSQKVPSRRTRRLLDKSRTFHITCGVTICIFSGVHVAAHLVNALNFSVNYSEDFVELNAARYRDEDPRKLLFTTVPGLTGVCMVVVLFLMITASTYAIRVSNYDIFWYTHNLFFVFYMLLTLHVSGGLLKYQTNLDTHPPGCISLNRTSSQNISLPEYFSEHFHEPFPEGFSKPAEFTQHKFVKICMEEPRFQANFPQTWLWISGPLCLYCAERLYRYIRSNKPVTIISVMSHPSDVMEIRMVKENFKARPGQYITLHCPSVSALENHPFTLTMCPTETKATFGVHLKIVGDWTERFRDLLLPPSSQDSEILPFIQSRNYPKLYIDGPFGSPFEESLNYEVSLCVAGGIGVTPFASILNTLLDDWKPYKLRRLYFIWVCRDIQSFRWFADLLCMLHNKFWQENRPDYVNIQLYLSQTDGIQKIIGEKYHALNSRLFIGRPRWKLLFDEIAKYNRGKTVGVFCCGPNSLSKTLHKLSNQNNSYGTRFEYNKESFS

[10] = biological target: NADPH oxidase 5 (Homo sapiens) (UniProt Q96PH1); assay: compounds shifting NOX5 Amplex Red fluorescence – cell-based, HEK293-NOX5, NOX inhibitor project, primary screen (AID 1161); details: HEK293-NOX5, ionomycin, 45 min, higher = more signal
NADPH oxidase 5 (Homo sapiens), sequence (Q96PH1 whole entry, looked up): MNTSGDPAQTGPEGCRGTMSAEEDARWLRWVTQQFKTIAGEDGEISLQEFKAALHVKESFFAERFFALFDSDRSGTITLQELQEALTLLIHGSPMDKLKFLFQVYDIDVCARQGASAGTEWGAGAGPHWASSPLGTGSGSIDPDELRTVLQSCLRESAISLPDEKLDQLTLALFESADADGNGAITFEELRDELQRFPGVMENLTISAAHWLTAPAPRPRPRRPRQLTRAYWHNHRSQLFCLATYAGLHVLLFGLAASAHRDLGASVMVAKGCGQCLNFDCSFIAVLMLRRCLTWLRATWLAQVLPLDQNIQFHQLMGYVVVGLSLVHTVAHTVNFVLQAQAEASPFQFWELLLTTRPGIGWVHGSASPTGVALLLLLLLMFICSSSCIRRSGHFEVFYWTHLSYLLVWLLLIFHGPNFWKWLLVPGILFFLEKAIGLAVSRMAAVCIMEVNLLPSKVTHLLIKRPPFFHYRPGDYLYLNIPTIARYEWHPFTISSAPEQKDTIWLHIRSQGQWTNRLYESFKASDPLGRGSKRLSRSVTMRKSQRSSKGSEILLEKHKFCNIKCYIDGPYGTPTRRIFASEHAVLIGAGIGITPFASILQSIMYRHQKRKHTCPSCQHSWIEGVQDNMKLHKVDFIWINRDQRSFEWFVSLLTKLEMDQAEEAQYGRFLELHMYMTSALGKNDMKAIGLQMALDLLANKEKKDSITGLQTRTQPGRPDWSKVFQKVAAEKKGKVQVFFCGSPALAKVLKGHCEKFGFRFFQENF

[11] = compound effects on lung adenocarcinoma cell viability – A549, calcein-AM fluorescence, 48 h, basal, profiling panel (AID 1162); details: higher = more signal; note: test concentration not given here
[12] = compound effects on differentiated 3T3-L1 adipocyte viability – cell-based, 3T3-L1 adipocytes, calcein-AM fluorescence, 48 h, basal, profiling panel (AID 1163); details: 3T3-L1 adipocytes viability, higher = more signal; note: test concentration not given here
[13] = compound effects on hepatocellular carcinoma cell viability – HepG2, calcein-AM fluorescence, 48 h, basal, profiling panel (AID 1164); details: higher = more signal; note: test concentration not given here
[14] = compound effects on multiple myeloma cell viability – MM1S, calcein-AM fluorescence, 48 h, basal, profiling panel (AID 1165); details: higher = more signal;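 note: viability of MM1S multiple myeloma cells under basal unstimulated conditions; test concentration not given here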
[15] = calcein-AM signal in unstimulated myeloma cells – cell-based, calcein-AM fluorescence, 48 h, PK04 Diversity Set, profiling panel (AID 1166); details: RPMI8226 myeloma viability, higher = more signal;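 note: cells grown under basal conditions without added stimulus; test concentration not given here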
[16] = JC-1 mitochondrial signal, unstimulated HepG2 cells – cell-based, JC-1 fluorescence, 24 h, 100 nL compound, profiling panel (AID 1167); details: HepG2 mitochondrial potential, higher = more signal; note: test concentration not given here
[17] = JC-1 mitochondrial signal, unstimulated adipocytes – cell-based, JC-1 fluorescence, 3T3-L1 adipocytes, 24 h, 100 nL compound, profiling panel (AID 1168); details: JC-1 mitochondrial fluorescence, higher = more signal, called active from +8 up or from −8 down; note: test concentration not given here
[18] = JC-1 mitochondrial signal, unstimulated myeloma cells – cell-based, JC-1 fluorescence, RPMI8226, 24 h, 100 nL compound, profiling panel (AID 1169); details: JC-1 mitochondrial potential fluorescence, higher = more signal; note: test concentration not given here
[19] = JC-1 mitochondrial signal, unstimulated MM1S myeloma – cell-based, JC-1 fluorescence, 24 h, 100 nL compound, profiling panel (AID 1170); details: MM1S mitochondrial potential, higher = more signal; note: test concentration not given here
[20] = resazurin metabolic signal in A549 cells – cell-based, resazurin fluorescence, 24 h, PK04 Diversity Set, profiling panel (AID 1171); details: A549 viability, higher = more signal, called active from +8 up or from −8 down; note: test concentration not given here

CC(C)NC(=O)[C@@H]1c2ccccc2C(=O)N(Cc2cc(C(F)(F)F)cc(C(F)(F)F)c2)[C@H]1c1ccc(CO)cc1
z-score [1]: -0.464 (inactive) | composite z-score [2]: 0.358 | z-score [3]: 1.54 (inactive) | z-score [4]: 0.349 (inactive) | z-score [5]: -0.113 (inactive) | z-score [6]: 0.057 (inactive) | z-score [7]: -0.167 | z-score [8]: 0.513 (inactive) | z-score [9]: 0.349 (inactive) | z-score [10]: -0.284 | z-score [11]: -0.255 | z-score [12]: 0.884 | z-score [13]: -0.355 | z-score [14]: -1.1 | z-score [15]: -1.42 | z-score [16]: 0.571 | z-score [17]: 0.198 (inactive) | z-score [18]: 0.967 | z-score [19]: 0.144 | z-score [20]: 0.634 (inactive)

COc1ccc(C#Cc2ccc3c(c2)[C@]2(C(=O)N3)[C@H](c3ccc(OCCO)cc3)N3[C@H](c4ccccc4)[C@H](c4ccccc4)OC(=O)[C@H]3[C@@H]2C(=O)N2CCN(c3ncccn3)CC2)cc1
z-score [1]: 2.34 (inactive) | composite z-score [2]: 0.0436 | z-score [3]: 3.2 (inactive) | z-score [4]: 0.964 (inactive) | z-score [5]: -1.48 (inactive) | z-score [6]: -0.856 (inactive) | z-score [7]: 0.379 | z-score [8]: 1.15 (inactive) | z-score [9]: 0.706 (inactive) | z-score [10]: 1.34 | z-score [11]: -0.446 | z-score [12]: 1.15 | z-score [13]: -0.646 | z-score [14]: 0.496 | z-score [15]: -0.106 | z-score [16]: -0.851 | z-score [17]: 4.27 (inactive) | z-score [18]: -0.507 | z-score [19]: -0.816 | z-score [20]: 1.32 (inactive)

COc1ccc([Si](C)(C)[C@@H]2[C@@H](CC(=O)N(CCO)Cc3ccccc3)O[C@]3(C(=O)N(C)c4c(Br)cc(C)cc43)[C@H]2C)cc1
z-score [1]: -1.98 (inactive) | composite z-score [2]: -0.103 | z-score [3]: 26.6 (active) | z-score [4]: 14.2 (active) | z-score [5]: 0.233 (inactive) | z-score [6]: 2.09 (inactive) | z-score [7]: 0.336 | z-score [8]: -1.91 (inactive) | z-score [9]: -0.00605 (inactive) | z-score [10]: -1.28 | z-score [11]: -2.07 | z-score [12]: -0.0228 | z-score [13]: -2.44 | z-score [14]: -2.75 | z-score [15]: -4.38 | z-score [16]: -2.82 | z-score [17]: -0.68 (inactive) | z-score [18]: -1.17 | z-score [19]: -2.11 | z-score [20]: -0.99 (inactive)

O=C1O[C@@H](c2ccccc2)[C@@H](c2ccccc2)N2[C@@H](c3ccc(O)cc3)[C@]3(C(=O)Nc4ccc(C#CC5(O)CCCCCC5)cc43)[C@@H](C(=O)N3CCN(c4ncccn4)CC3)[C@H]12
z-score [1]: 1.36 (inactive) | composite z-score [2]: 0.214 | z-score [3]: 0.0075 (inactive) | z-score [4]: -0.443 (inactive) | z-score [5]: -5.11 (inactive) | z-score [6]: -0.195 (inactive) | z-score [7]: -0.181 | z-score [8]: 1.07 (inactive) | z-score [9]: 0.74 (inactive) | z-score [10]: 0.443 | z-score [11]: -0.415 | z-score [12]: 0.292 | z-score [13]: -0.458 | z-score [14]: -0.0835 | z-score [15]: -0.813 | z-score [16]: -0.512 | z-score [17]: -0.68 (inactive) | z-score [18]: -1.05 | z-score [19]: -0.203 | z-score [20]: 0.533 (inactive)

O=C1N(Cc2ccccc2)c2ccccc2[C@H]2OC(c3ccc(OCCCO)cc3)=N[C@@]12CCS(=O)(=O)c1ccccc1
z-score [1]: -0.751 (inactive) | composite z-score [2]: 0.396 | z-score [3]: 25.3 (active) | z-score [4]: 11.8 (active) | z-score [5]: 2.9 (inactive) | z-score [6]: 1.85 (inactive) | z-score [7]: -0.0791 | z-score [8]: -0.596 (inactive) | z-score [9]: -0.793 (inactive) | z-score [10]: -1.21 | z-score [11]: -0.737 | z-score [12]: 0.899 | z-score [13]: -0.117 | z-score [14]: -0.641 | z-score [15]: -1.43 | z-score [16]: 0.291 | z-score [17]: 0.605 (inactive) | z-score [18]: -0.497 | z-score [19]: -0.0454 | z-score [20]: -0.725 (inactive)

CC1(C)[C@@H]2CC(C(O)C3C=CC4C(=O)N(c5ccccc5)C(=O)C4N3Nc3ccccc3F)=C[C@@H]1C2 (stereo not given in full)
z-score [1]: 0.446 (inactive) | composite z-score [2]: 0.43 | z-score [3]: 1.83 (inactive) | z-score [4]: 0.194 (inactive) | z-score [5]: -1.57 (inactive) | z-score [6]: -0.786 (inactive) | z-score [7]: 0.586 | z-score [8]: 0.318 (inactive) | z-score [9]: 0.0669 (inactive) | z-score [10]: -0.156 | z-score [11]: 0.604 | z-score [12]: -0.297 | z-score [13]: -0.0679 | z-score [14]: 0.848 | z-score [15]: 0.219 | z-score [16]: -0.424 | z-score [17]: -1.07 (inactive) | z-score [18]: 0.157 | z-score [19]: -1.41 | z-score [20]: 1.01 (inactive)

COCCCNC(=O)[C@@H]1c2ccccc2C(=O)N(c2ccc(C)cn2)[C@H]1c1ccc(CO)cc1
z-score [1]: -0.889 (inactive) | composite z-score [2]: -0.0984 | z-score [3]: 1.21 (inactive) | z-score [4]: -0.205 (inactive) | z-score [5]: 1.74 (inactive) | z-score [6]: 0.205 (inactive) | z-score [7]: -0.112 | z-score [8]: 0.837 (inactive) | z-score [9]: -0.797 (inactive) | z-score [10]: -0.00783 | z-score [11]: 0.212 | z-score [12]: 1.23 | z-score [13]: -0.357 | z-score [14]: -1.04 | z-score [15]: -0.57 | z-score [16]: -0.569 | z-score [17]: -0.916 (inactive) | z-score [18]: 0.83 | z-score [19]: 0.484 | z-score [20]: -0.708 (inactive)

CN(C)C(=O)[C@@]1(CCC(=O)OC(C)(C)C)COC(c2ccc(OCCCO)cc2)=N1
z-score [1]: 0.752 (inactive) | composite z-score [2]: 0.3 | z-score [3]: 9.27 (active) | z-score [4]: 0.536 (inactive) | z-score [5]: -0.674 (inactive) | z-score [6]: 0.198 (inactive) | z-score [7]: -0.449 | z-score [8]: -0.0773 (inactive) | z-score [9]: 0.829 (inactive) | z-score [10]: 0.655 | z-score [11]: 0.236 | z-score [12]: -0.417 | z-score [13]: 0.306 | z-score [14]: 0.0475 | z-score [15]: 0.0972 | z-score [16]: -0.868 | z-score [17]: 0.0942 (inactive) | z-score [18]: 0.0733 | z-score [19]: -1.14 | z-score [20]: 0.594 (inactive)
